Results taken from ChEMBL document CHEMBL1961873, “Compounds: GSK PKIS; Assays: Nanosyn kinase panel” (2012).
Several values for one entry are separate records, joined by “and”; a condition that tells them apart may be missing. Equal values may be shown once.

Key:
[1] = target: Serine/threonine-protein kinase MARK2 (Homo sapiens) (UniProt Q7KZI7); conditions: at 1 µM
[2] = target: PAS domain-containing serine/threonine-protein kinase (Homo sapiens) (UniProt Q96RG2); conditions: at 0.1 µM
[3] = target: PAS domain-containing serine/threonine-protein kinase (Homo sapiens) (UniProt Q96RG2); conditions: at 1 µM
[4] = target: Phosphorylase b kinase gamma catalytic chain, skeletal muscle/heart isoform (Homo sapiens) (UniProt Q16816); conditions: at 0.1 µM
Sequence of Phosphorylase b kinase gamma catalytic chain, skeletal muscle/heart isoform (Homo sapiens) (Q16816 whole entry, looked up, canonical isoform): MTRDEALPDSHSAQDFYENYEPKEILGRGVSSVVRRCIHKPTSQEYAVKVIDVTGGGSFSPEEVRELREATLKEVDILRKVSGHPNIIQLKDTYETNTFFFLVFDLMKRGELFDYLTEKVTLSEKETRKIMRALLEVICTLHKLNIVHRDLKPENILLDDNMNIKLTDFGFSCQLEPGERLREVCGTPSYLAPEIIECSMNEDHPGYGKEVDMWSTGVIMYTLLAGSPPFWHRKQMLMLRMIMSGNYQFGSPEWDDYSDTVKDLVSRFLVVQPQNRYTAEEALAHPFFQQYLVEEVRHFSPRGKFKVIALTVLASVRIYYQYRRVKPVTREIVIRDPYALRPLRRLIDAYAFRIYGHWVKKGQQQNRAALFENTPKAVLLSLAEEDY

[5] = target: Phosphorylase b kinase gamma catalytic chain, skeletal muscle/heart isoform (Homo sapiens) (UniProt Q16816); conditions: at 1 µM
[6] = target: T1, Phosphorylase b kinase gamma catalytic chain, liver/testis isoform (Homo sapiens) (UniProt P15735); conditions: at 0.1 µM
T1 sequence (whole entry): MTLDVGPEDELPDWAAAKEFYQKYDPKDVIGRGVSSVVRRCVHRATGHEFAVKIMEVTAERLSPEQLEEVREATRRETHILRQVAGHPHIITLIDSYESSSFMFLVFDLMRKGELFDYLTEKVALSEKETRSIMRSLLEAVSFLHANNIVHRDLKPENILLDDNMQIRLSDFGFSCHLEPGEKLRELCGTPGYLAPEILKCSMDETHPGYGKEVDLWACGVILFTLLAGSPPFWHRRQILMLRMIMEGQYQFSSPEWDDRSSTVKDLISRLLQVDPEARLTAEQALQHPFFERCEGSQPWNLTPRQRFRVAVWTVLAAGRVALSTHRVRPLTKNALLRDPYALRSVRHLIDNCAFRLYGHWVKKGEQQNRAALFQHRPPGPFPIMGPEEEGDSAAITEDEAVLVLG

[7] = target: T1, Phosphorylase b kinase gamma catalytic chain, liver/testis isoform (Homo sapiens); conditions: at 1 µM
[8] = target: Serine/threonine-protein kinase pim-1 (Homo sapiens) (UniProt P11309); conditions: at 0.1 µM
Sequence of Serine/threonine-protein kinase pim-1 (Homo sapiens) (P11309 whole entry, looked up): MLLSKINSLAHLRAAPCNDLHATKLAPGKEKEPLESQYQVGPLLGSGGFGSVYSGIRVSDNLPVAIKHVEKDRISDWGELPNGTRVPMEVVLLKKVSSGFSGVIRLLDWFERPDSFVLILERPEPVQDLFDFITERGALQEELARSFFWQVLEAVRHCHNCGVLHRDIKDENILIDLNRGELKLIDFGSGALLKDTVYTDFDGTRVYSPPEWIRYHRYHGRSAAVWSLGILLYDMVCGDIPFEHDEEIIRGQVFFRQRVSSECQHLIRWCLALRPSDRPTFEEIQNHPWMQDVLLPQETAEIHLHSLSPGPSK

[9] = target: Serine/threonine-protein kinase pim-1 (Homo sapiens) (UniProt P11309); conditions: at 1 µM
[10] = target: Serine/threonine-protein kinase pim-2 (Homo sapiens) (UniProt Q9P1W9); conditions: at 0.1 µM
[11] = target: Serine/threonine-protein kinase pim-2 (Homo sapiens) (UniProt Q9P1W9); conditions: at 1 µM
[12] = target: Serine/threonine-protein kinase pim-3 (Homo sapiens) (UniProt Q86V86); conditions: at 0.1 µM
[13] = target: Serine/threonine-protein kinase pim-3 (Homo sapiens) (UniProt Q86V86); conditions: at 1 µM
[14] = target: T2, MAP kinase-activated protein kinase 5 (Homo sapiens) (UniProt Q8IW41); conditions: at 0.1 µM
T2 sequence (whole entry): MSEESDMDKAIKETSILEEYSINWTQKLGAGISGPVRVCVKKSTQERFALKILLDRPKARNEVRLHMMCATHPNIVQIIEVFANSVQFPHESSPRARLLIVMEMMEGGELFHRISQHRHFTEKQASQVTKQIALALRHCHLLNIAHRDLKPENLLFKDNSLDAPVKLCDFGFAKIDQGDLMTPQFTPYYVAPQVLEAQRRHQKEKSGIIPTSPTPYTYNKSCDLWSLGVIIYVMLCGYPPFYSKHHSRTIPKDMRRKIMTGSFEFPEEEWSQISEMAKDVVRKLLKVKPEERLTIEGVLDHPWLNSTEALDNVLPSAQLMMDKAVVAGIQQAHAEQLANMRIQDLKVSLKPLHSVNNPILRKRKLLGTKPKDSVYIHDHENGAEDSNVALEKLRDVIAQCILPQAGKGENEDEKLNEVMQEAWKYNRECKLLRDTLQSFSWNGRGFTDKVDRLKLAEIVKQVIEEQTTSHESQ

[15] = target: T2, MAP kinase-activated protein kinase 5 (Homo sapiens); conditions: at 1 µM
[16] = target: Serine/threonine-protein kinase SIK1 (Homo sapiens) (UniProt P57059); conditions: at 0.1 µM
Sequence of Serine/threonine-protein kinase SIK1 (Homo sapiens) (P57059 whole entry): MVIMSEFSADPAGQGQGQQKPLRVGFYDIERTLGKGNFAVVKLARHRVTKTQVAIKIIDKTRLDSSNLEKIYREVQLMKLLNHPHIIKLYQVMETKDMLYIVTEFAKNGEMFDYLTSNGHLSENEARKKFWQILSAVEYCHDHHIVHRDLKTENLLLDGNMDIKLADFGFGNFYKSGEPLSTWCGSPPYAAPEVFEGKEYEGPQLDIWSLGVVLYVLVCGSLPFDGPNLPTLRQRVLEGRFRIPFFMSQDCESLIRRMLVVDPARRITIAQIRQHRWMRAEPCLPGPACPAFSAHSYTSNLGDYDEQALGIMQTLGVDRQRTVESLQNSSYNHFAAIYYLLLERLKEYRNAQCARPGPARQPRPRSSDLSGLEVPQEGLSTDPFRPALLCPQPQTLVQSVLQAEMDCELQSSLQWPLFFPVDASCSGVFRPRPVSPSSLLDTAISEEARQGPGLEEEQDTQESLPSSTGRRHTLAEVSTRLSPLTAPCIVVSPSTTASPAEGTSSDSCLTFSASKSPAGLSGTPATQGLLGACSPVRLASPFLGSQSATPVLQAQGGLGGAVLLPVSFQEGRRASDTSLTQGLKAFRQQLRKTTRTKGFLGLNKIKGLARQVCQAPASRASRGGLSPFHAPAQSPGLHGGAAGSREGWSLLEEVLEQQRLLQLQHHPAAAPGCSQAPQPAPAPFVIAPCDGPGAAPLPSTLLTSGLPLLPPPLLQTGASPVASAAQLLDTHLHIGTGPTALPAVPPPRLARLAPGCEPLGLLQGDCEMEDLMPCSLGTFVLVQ

[17] = target: Serine/threonine-protein kinase SIK1 (Homo sapiens) (UniProt P57059); conditions: at 1 µM
[18] = target: Serine/threonine-protein kinase SIK2 (Homo sapiens) (UniProt Q9H0K1); conditions: at 0.1 µM
Sequence of Serine/threonine-protein kinase SIK2 (Homo sapiens) (Q9H0K1 whole entry, looked up): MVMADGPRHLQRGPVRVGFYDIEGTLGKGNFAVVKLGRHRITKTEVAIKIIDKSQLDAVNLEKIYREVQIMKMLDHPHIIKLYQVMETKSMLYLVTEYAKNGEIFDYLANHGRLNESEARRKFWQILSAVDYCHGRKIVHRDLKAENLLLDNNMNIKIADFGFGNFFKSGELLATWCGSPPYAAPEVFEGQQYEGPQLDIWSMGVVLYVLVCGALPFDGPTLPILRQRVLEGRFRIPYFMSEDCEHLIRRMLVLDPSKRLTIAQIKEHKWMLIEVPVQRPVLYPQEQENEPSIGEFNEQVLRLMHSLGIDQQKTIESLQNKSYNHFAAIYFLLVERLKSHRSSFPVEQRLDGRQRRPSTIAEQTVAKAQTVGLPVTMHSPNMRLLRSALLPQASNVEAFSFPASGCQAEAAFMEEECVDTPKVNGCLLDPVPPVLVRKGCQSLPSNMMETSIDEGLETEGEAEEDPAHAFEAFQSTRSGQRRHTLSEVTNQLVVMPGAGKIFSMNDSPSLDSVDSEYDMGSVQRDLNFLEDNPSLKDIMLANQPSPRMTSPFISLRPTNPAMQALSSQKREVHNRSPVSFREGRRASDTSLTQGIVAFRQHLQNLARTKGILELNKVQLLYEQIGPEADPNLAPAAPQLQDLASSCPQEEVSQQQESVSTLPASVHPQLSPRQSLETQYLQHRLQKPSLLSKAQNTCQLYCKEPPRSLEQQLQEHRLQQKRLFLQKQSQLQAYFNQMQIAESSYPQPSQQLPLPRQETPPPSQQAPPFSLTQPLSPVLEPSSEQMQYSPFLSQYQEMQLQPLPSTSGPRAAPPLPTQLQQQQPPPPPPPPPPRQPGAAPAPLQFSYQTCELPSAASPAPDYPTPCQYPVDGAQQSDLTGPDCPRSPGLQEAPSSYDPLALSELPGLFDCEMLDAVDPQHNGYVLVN

[19] = target: Serine/threonine-protein kinase SIK2 (Homo sapiens) (UniProt Q9H0K1); conditions: at 1 µM
[20] = target: T3, Serine/threonine-protein kinase TBK1 (Homo sapiens) (UniProt Q9UHD2); conditions: at 0.1 µM;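 further: values are the mean TBK1 inhibition, taken from the GSK PKIS screening data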
T3 sequence (whole entry): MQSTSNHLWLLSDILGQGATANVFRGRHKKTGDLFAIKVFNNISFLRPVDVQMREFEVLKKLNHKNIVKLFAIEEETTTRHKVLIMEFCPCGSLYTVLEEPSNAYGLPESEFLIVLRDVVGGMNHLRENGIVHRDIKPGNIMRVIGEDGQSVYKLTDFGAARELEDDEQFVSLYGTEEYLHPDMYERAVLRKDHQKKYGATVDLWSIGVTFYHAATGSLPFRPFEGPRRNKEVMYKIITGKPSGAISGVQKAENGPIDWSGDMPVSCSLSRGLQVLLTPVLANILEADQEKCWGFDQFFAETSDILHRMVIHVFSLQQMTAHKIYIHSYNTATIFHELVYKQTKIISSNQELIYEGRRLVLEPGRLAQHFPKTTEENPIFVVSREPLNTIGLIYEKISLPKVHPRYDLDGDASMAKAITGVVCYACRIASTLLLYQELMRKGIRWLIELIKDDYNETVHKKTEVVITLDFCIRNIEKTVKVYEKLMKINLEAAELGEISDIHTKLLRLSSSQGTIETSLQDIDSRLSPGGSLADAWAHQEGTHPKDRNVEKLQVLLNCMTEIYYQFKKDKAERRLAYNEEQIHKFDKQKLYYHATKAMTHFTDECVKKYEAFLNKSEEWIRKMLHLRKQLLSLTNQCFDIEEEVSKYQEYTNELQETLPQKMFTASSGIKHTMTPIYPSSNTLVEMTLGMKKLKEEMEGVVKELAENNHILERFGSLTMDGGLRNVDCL

Sequence of PAS domain-containing serine/threonine-protein kinase (Homo sapiens) (Q96RG2 whole entry, the tested form may be a part, canonical isoform): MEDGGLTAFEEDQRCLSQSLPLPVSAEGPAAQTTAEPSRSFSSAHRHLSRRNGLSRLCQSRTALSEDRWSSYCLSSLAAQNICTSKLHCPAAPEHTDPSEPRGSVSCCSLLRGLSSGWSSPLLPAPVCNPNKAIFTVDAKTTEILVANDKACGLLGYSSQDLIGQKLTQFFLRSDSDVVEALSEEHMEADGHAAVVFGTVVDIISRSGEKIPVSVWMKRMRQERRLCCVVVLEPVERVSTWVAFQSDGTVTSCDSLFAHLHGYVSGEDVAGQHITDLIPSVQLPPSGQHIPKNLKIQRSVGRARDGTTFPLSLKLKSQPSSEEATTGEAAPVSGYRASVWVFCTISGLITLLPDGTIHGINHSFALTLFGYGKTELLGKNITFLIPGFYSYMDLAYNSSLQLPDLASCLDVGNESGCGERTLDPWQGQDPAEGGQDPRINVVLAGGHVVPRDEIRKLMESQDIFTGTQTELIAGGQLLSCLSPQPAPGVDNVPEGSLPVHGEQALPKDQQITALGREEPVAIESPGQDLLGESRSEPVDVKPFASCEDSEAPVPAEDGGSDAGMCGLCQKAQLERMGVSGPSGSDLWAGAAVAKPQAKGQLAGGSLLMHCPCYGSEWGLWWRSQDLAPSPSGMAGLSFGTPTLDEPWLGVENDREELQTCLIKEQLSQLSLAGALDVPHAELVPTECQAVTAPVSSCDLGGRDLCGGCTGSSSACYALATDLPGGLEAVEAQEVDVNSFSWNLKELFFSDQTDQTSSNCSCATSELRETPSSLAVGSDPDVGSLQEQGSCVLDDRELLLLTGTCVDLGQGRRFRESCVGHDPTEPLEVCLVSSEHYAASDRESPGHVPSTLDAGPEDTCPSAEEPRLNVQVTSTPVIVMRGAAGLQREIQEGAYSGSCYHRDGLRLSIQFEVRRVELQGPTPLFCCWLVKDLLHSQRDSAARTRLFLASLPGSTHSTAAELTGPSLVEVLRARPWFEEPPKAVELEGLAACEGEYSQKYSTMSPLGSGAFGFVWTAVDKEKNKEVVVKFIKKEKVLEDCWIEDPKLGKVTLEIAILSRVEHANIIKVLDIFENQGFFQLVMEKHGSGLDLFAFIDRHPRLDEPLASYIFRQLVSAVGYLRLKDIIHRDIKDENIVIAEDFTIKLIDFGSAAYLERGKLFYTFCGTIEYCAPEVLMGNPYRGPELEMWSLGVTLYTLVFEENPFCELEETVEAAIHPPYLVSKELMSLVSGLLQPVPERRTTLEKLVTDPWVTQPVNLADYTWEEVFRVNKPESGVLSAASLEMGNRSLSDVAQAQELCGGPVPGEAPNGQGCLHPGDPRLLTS
Sequence of Serine/threonine-protein kinase MARK2 (Homo sapiens) (Q7KZI7 whole entry, the tested form may be a part): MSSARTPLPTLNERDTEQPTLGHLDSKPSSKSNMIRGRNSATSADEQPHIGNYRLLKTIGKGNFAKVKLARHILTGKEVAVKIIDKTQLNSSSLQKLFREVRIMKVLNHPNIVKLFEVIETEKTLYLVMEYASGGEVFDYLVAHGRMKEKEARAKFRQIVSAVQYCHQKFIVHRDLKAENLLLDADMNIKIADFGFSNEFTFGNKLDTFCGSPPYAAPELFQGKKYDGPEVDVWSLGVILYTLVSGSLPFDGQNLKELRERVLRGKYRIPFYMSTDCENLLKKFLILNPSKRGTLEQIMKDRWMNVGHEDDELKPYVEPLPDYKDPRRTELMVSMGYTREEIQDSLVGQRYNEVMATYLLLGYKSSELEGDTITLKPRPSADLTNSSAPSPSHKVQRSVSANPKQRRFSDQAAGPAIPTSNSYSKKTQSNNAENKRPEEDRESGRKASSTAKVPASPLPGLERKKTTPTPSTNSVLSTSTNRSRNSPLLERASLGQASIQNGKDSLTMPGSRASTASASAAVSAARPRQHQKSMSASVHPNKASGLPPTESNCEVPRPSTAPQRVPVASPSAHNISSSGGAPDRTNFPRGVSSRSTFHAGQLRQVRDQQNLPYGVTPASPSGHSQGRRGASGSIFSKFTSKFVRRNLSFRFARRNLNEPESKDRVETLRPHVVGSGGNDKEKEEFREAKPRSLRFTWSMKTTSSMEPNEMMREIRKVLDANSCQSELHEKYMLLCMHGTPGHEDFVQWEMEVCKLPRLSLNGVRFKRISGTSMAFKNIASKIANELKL

Compound	inhibition [1]	inhibition [2]	inhibition [3]	inhibition [4]	inhibition [5]	inhibition [6]	inhibition [7]	inhibition [8]	inhibition [9]	inhibition [10]	inhibition [11]	inhibition [12]	inhibition [13]	inhibition [14]	inhibition [15]	inhibition [16]	inhibition [17]	inhibition [18]	inhibition [19]	inhibition [20]
CCCNc1cccc(-n2ncc3c(N/N=C/c4ccncc4)ncnc32)c1	4.97%	1.18%	3.05%	2.76%	19.5%	2.56%	7.69%	0.64%	1.01%	1.23%	0.32%	3.58%	4.06%	0.95%	1.6%	3.14%	9.54%	-0.68%	21.1%	2.22%
CC1=C(C(=O)Nc2ccc3[nH]ncc3c2)C(c2ccc(F)cc2)N=C(c2ccc(C(F)(F)F)nc2)N1 (stereo not given)	2.79%	-0.13%	-0.98%	0.36%	1.77%	1.74%	-0.23%	0.3%	-0.09%	0.44%	0.66%	0.08%	-1.05%	0.55%	0.22%	4.91%	4.39%	2.09%	4.41%	-0.16%
COc1c(C(N)=O)cc(-c2ccc(Cl)cc2)cc1-c1ccc(S(N)(=O)=O)cc1	1.57%	-2.39%	-1.49%	0.45%	3.12%	3.72%	5.17%	1.83%	2.23%	-0.64%	-0.88%	-0.2%	0.43%	1.35%	2.31%	10.7%	16.1%	8.28%	6.93%	4.69%
NC(=O)c1ccc2c(-c3ccnc(NCCCO)n3)c(-c3ccc(F)cc3)nn2c1	1.98%	0.06%	-1.12%	6.92%	7.38%	5.28%	2.16%	1.1%	0.82%	-0.18%	1.11%	-0.5%	-0.27%	1.47%	1.16%	3.64%	16%	9.22%	40.4%	4.13%
CC(C)c1ccc(-c2cc(-c3c[nH]nc3-c3ccccn3)ccn2)cc1	-0.26%	-0.36%	-1.24%	0.46%	1.25%	-0.69%	-0.76%	0.3%	-0.2%	-0.34%	-0.1%	0.23%	-0.66%	0.04%	-0.19%	0.32%	0.87%	-2.6%	-1.02%	0.97%
CN1CCC(n2cnc(-c3ccc(F)cc3)c2-c2ccnc(NCCO)n2)CC1	-0.08%	0.82%	0.93%	2.34%	5.88%	4.56%	7.31%	0.34%	1.55%	0.95%	2.65%	1.55%	5.22%	1.7%	4.06%	2.04%	6.87%	4.44%	16.6%	-0.04%
Nc1ncnc2occ(-c3ccc(NC(=O)Nc4cc(C(F)(F)F)ccc4F)cc3)c12	2.65% and 0.89%	0.79% and 0.18%	0.2% and -0.5%	0.08% and -0.25%	4.52% and 6.47%	2.69% and -2.51%	-1.12% and -5.1%	0.97% and 0.53%	1.19% and 2.46%	0.22% and 0.7%	0.09% and 1.14%	0.34% and 0.04%	-1.35% and 1.44%	-0.03% and -0.81%	-1.65% and -0.72%	5.31% and -3.84%	6.74% and 3.25%	6.29% and -4.61%	1.48% and -6.22%	0.47% and 0.44%
CN(C)CCNC(=O)Nc1ccc(N(C)c2ccnc(Nc3ccc(CS(C)(=O)=O)cc3)n2)cc1	7.11%	1.26%	-0.25%	2.14%	4.59%	4.64%	1.59%	1.06%	1.39%	0.27%	2.68%	-0.48%	-1.2%	1.02%	0.33%	5.41%	31.9%	8.68%	13.6%	2.12%
COc1cc(Nc2ncc(-c3ccccc3)o2)cc(OC)c1	2.52%	-1.02%	-0.79%	5.83%	14.1%	4.54%	5.45%	1.14%	1.63%	0.58%	0.6%	0.03%	-0.34%	1.24%	2.34%	6.1%	20.6%	7.38%	33.8%	2.71%
Nc1nonc1-c1nc2cnccc2n1C1CC1	17.9% and 14.9%	0.62% and -0.65%	1.08% and 0.92%	5% and 3.93%	7.51% and 3.48%	4.1% and 2.66%	1.15% and 2.16%	12.4% and 13.8%	56.3% and 59.1%	1.57% and -2.36%	11.3% and 9.18%	3.94% and 4.22%	30.6% and 32.5%	0.67% and 1.06%	-0.55% and 4.15%	6.64% and 2.66%	8.35% and 5.12%	0.75% and 5.71%	5.93% and 2.36%	7.96% and 1.98%
O=C(O[C@H]1CN[C@H](C#Cc2cc3ncnc(Nc4ccc5c(ccn5Cc5cc(F)ccc5F)c4)c3s2)C1)N1CCOCC1	-0.27%	0.1%	-1.39%	3.09%	4.72%	4.96%	2.49%	0.84%	0.83%	0.44%	0.17%	-1.4%	-2.6%	1.04%	0.93%	5.35%	7.23%	2.92%	7.13%	2.75%
CC1=C(C(=O)Nc2ccc3[nH]nc(C)c3c2)C(c2ccc(C(F)(F)F)cc2)CC(=O)N1 (stereo not given)	4.76%	0.2%	-1.78%	4.32%	0.7%	2.48%	-2.45%	1.05%	0%	0%	0.55%	0.17%	-2.32%	0.34%	-0.66%	0.72%	1.39%	4.07%	0.64%	-1.52%
FC(F)(F)CNc1nccc(-c2cnn3ncccc23)n1	2.13%	1.06%	0.79%	3.02%	6.43%	3.98%	4.36%	0.08%	3.03%	-0.09%	1.1%	-0.3%	1.93%	1.14%	0.15%	2.46%	1.86%	-0.9%	0.27%	1.42%
NS(=O)(=O)c1ccc(N/N=C2\C(=O)Nc3ccc(C(=O)NCc4ccncc4)cc32)cc1	21.3%	0.76%	2.6%	5.19%	28.9%	4.99%	11.4%	1.75%	7.29%	0.12%	4.93%	1.9%	8.56%	1.84%	6.01%	3.99%	19.8%	6.03%	17.1%	3.83%
Nc1nccc(-c2c(-c3ccc(F)cc3)ncn2C2CCNCC2)n1	1.75% and 0.35%	-0.64% and -0.39%	-0.63% and -0.93%	-0.27% and 1.11%	2.04% and 1.58%	-6.47% and 0.35%	-6.27% and -1.71%	0.29% and -0.7%	7.06% and -0.6%	-0.19% and 0.2%	1.8% and 0.96%	0.82% and 0.07%	11% and 0.53%	-1.67% and 0.07%	-1.48% and 0.35%	-9% and 6.76%	-2.37% and 5.84%	-0.69% and 8.02%	37.4% and 47.1%	-1.45% and -0.58%
COc1cc2c(cc1Nc1nc(Nc3cccc(F)c3C(N)=O)c3cc[nH]c3n1)N(C(=O)CN1CCN(C(C)C)CC1)CC2	3.63%	-0.77%	-0.72%	0.29%	9.54%	3.29%	5.63%	1.43%	0.21%	-0.02%	0.2%	0.01%	1.84%	0.57%	1.03%	5.86%	8.52%	3.09%	0.18%	2.33%
Cc1c2ccc(N(C)c3ccnc(Nc4cccc(S(N)(=O)=O)c4)n3)cc2nn1C	4.84%	0.26%	-1.92%	4.4%	7.27%	4.88%	3.28%	0.43%	1.01%	-3.44%	-3.16%	-1.16%	-2.47%	1.9%	1.08%	4.24%	27.6%	3.64%	9.51%	4.99%
CN1CCN(Cc2ccc(-c3cc4ncnc(Nc5ccc(OCc6cccc(F)c6)c(Cl)c5)c4s3)o2)CC1	2.8% and -1.69%	1.09% and -0.73%	0.63% and 0.18%	4.48%	6.3% and 12.4%	3.47% and 7.21%	2.85% and 9.87%	-0.54% and 0.21%	1.02% and 0.98%	-0.52% and 0.67%	0.42% and 1.37%	-0.99% and -1.6%	0.95% and 2.39%	0.79% and 1.52%	0.84% and 3.86%	4.03% and 8.14%	12.8% and 15.9%	2.15% and 4.89%	1.94% and 9.4%	1.51% and 5%
COc1ccc(-c2nn3ncccc3c2-c2ccnc(Nc3ccc(F)c(F)c3)n2)cc1	0.59%	1.16%	1.41%	8.48%	10.2%	4.94%	9.5%	0.43%	0.69%	1.57%	4.2%	4.52%	6.05%	1.6%	4.42%	1.5%	8.64%	8.32%	7.08%	-2.71%
